Measurements as given in ChEMBL document CHEMBL3988442, “University of Dundee, Small-Polar-MMV Screening Library” (2021).

molecular target: T1, Aspartate--tRNA(Asp/Asn) ligase (Mycobacterium tuberculosis (strain ATCC 25618 / H37Rv)) (UniProt P9WFW3); assay: Assay for Asp RNA synthetase-1 from Mycobacterium tuberculosis; assay type: functional; design: scale not given: in the data most compounds retested in dose-response had high values; conditions: 30 µM
T1 sequence (whole entry): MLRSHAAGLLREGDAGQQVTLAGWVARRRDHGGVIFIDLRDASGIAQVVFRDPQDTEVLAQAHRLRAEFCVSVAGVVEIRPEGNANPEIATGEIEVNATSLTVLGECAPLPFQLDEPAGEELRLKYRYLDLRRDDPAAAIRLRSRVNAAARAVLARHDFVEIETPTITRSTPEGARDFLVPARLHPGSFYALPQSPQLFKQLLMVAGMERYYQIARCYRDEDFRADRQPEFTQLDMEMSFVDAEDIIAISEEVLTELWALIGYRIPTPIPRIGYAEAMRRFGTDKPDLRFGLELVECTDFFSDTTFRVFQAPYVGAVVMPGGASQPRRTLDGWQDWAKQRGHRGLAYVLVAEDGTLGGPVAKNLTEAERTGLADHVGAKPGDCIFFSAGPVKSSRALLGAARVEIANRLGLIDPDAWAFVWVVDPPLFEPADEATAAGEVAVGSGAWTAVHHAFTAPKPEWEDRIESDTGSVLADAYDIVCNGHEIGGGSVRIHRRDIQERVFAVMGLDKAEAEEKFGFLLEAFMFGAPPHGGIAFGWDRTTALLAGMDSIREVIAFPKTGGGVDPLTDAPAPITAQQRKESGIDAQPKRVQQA

Question: `Cc1nc(CN2CCN(Cc3nccn3C)CC2)no1` was tested. Which Percent Effect did it give?
Answer: -3.87%

Question: With `Cc1nn(C)c(Cl)c1C(=O)NCC(c1ccsc1)N(C)C` (stereo not given) as the compound, how does the Percent Effect read?
Answer: -6.11%

Question: How did the Percent Effect turn out when `CC(C)c1ncc2c(n1)CN(Cc1nc(Cc3ccccc3)no1)CC2` was run?
Answer: -4.05%

Question: With `Cc1csc(N2CCCN(C(=O)C3(C#N)CCCCC3)CC2)n1` as the compound, how does the Percent Effect read?
Answer: -4.79%

Question: With `O=c1[nH]c2nc(N3CCSCC3)ncc2c(=O)n1-c1cccc(F)c1` as the compound, how does the Percent Effect read?
Answer: 13.7%

Question: Which Percent Effect does the source give for `Cc1n[nH]c(C2CN(C(=O)c3ccco3)CCO2)n1` (stereo not given) here?
Answer: 2.88%

Question: Which Percent Effect does the source give for `Cn1cnnc1C1CCCN(C(=O)c2cc(Cl)c3c(c2)OCO3)C1` (stereo not given) here?
Answer: -5.25%

Question: How did the Percent Effect turn out when `CN(Cc1nccn1CC(F)(F)F)C(=O)c1ccc(F)c(F)c1` was run?
Answer: 2.69%

Question: For `CC(C)c1noc(CCCC(=O)NC2CCS(=O)(=O)C2)n1` (stereo not given), which Percent Effect is on record?
Answer: 0.955%

Question: For `Cc1ccoc1C(=O)N1CC[C@H]2O[C@@H](C)C[C@H]2C1`, which Percent Effect is on record?
Answer: -2.48%

Question: For `Cc1ccc(NC2CCN(C(=O)c3ccc(Cl)o3)CC2)nn1`, which Percent Effect is on record?
Answer: 1.75%

Question: With `CC(C)NS(=O)(=O)c1cc(C(=O)O)cc(-c2ccc(CN(C)C)cc2)c1` as the compound, how does the Percent Effect read?
Answer: -3.46%

Question: `CCC(=O)N1CCC(O)(c2ncc(OC)nc2OC)CC1` was tested. Which Percent Effect did it give?
Answer: 1.66%

Question: How did the Percent Effect turn out when `COC(CNC(=O)N1CCC(n2cncn2)CC1)c1ccccc1` (stereo not given) was run?
Answer: -3.54%

Question: How did the Percent Effect turn out when `Cc1nn(C(C)C)c(C)c1NC(=O)c1ccncc1` was run?
Answer: -0.479%

Question: `CCc1nc2n(n1)CC(NCc1noc(-c3ccccc3)n1)CC2` (stereo not given) was tested. Which Percent Effect did it give?
Answer: -2.95%

Question: Which Percent Effect does the source give for `CS(=O)(=O)N1CCCC12CCCN(S(=O)(=O)c1ccc(F)cc1)C2` (stereo not given) here?
Answer: -6.05%

Question: `NC(=O)c1ccc2c(c1)nc1n2CCN(Cc2ccccc2)C1` was tested. Which Percent Effect did it give?
Answer: 3.29%

Question: How did the Percent Effect turn out when `COc1cccc(CN2CCCC3(CCN(C(=O)c4ccco4)C3)C2)c1` (stereo not given) was run?
Answer: 0.0455%

Question: Which Percent Effect does the source give for `COc1ccc(NC(=O)C2CCOC2)c(N2CCN(C(C)=O)CC2)n1` (stereo not given) here?
Answer: 1.42%

Question: Which Percent Effect does the source give for `CN(Cc1nnc(C2CC2)o1)C1CCN(CCCc2cnn(C)c2)C1` (stereo not given) here?
Answer: 5.28%

Question: `CC1CN(CC(=O)NC2CCCC2)CCN1c1ccc2nncn2n1` (stereo not given) was tested. Which Percent Effect did it give?
Answer: -3.52%

Question: `Cc1cnn(CC2CCCCN2C(=O)c2ccc3nnc(C)n3c2)c1` (stereo not given) was tested. Which Percent Effect did it give?
Answer: 10.3%

Question: For `COc1cccc(OCc2cc(C(=O)NC[C@H]3CCCN3)n[nH]2)c1`, which Percent Effect is on record?
Answer: 1%

Question: Which Percent Effect does the source give for `CCn1c(C)cc(C(=O)N2CCCC(n3nc(C)nc3C)C2)c1C` (stereo not given) here?
Answer: -4.26%

Question: With `O=C(c1cc[nH]n1)N1CCC(Nc2cccnn2)CC1` as the compound, how does the Percent Effect read?
Answer: -8.36%

Question: How did the Percent Effect turn out when `c1nc2c(c(C3CC3)n1)CCN(CC1CCOC1)CC2` (stereo not given) was run?
Answer: 3.35%

Question: With `CS(=O)(=O)c1snnc1C1CCN(Cc2ccncc2)CC1` as the compound, how does the Percent Effect read?
Answer: -6.42%

Question: For `Cc1nn(C)c(Cl)c1C1CCCN1C(=O)c1cc[nH]n1` (stereo not given), which Percent Effect is on record?
Answer: 3.04%

Question: With `O=C(c1ccnnc1)N1C[C@H](Oc2cccnc2)[C@H]2OCCC[C@H]21` as the compound, how does the Percent Effect read?
Answer: 2.1%

Question: With `O=C(NCCO)C1(Cc2cc(-c3ccc(F)cc3F)no2)CCOCC1` as the compound, how does the Percent Effect read?
Answer: 2.58%

Question: For `Cc1cnn(C2CCCN(C(=O)Cc3cn4ccccc4n3)C2)c1` (stereo not given), which Percent Effect is on record?
Answer: -6.71%

Question: Which Percent Effect does the source give for `CN1[C@H](Cn2cncn2)C[C@@H]2CN(Cc3cccc(C#N)c3)CC[C@@H]21` here?
Answer: 0.0985%

Question: With `Cc1csc(N2CCN(C(=O)CCc3ccccn3)CC2)n1` as the compound, how does the Percent Effect read?
Answer: 5.27%

Question: `Cc1ccccc1C(=O)NCc1ccc(N2CCNC(=O)C2)c(F)c1` was tested. Which Percent Effect did it give?
Answer: -0.569%

Question: For `Cc1cnn(CCNCC(O)COc2c(C)ccc(C)c2C)c1` (stereo not given), which Percent Effect is on record?
Answer: 1.91%

Question: With `CCn1cc2c(n1)CN(Cc1ccoc1)CC2COCC1CC1` (stereo not given) as the compound, how does the Percent Effect read?
Answer: -4.69%

Question: `CCc1nc(CNCC2CCCN2c2cc(NC)ncn2)cs1` (stereo not given) was tested. Which Percent Effect did it give?
Answer: -0.456%

Question: With `O=C(Cn1cnc(-c2ccccc2)cc1=O)Nc1ccncc1` as the compound, how does the Percent Effect read?
Answer: -2.03%

Question: `CCc1nc(CN2CCCN(Cc3cnn(C)c3)CC2)no1` was tested. Which Percent Effect did it give?
Answer: -10.6%
